Screens (PubChem BioAssay)
A selection: hits, their analogues and other compounds. The true share with any hit is near 5.7%.
Myeloid diff MLP = induction of myeloid progenitor differentiation, primary screen, cell-based, flow cytometry, MLPCN library; ER-HoxA9 myeloid progenitors, lysozyme-GFP differentiation; calls only at 10 µM; hit rate 1% among 360,000; AID 624256, 2012;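 active = normalized GFP-positive differentiation at or above the plate's own cutoff, the solvent-only control mean plus 3 SD; inconclusive = no clear call, values can overlap the other calls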;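 note: cells exposed to compound for four days before flow analysis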
rCAG binder = binders of r(CAG) RNA repeats, primary screen, biochemical, fluorescence; r(CAG) RNA repeat, TO-PRO-1 dye displacement fluorescence; AID 651821, 2012; inhibition, % at 3 µM; hit rate 1.3% among 370,000;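 active = inhibition above the plate cutoff, the mean of all test compounds on that plate plus 3 SD, cut at about 35% in these data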;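 note: 0% = DMSO alone and 100% = 100 µM mitoxantrone as full dye displacement; higher means more dye released from RNA so lower well fluorescence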
FAS-TE inh = FAS thioesterase domain inhibitors, primary screen, biochemical, fluorescence intensity, uHTS; Fatty acid synthase (Homo sapiens), P49327; recombinant FAS-TE, OMFH fluorogenic substrate, fluorescence endpoint; inhibition, % at 15 µM; hit rate 0.67% among 360,000; AID 602261, 2012;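 active = compounds whose normalised, plate-corrected inhibition of enzyme fluorescence in the single-dose primary screen is 50% or more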;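 note: 0% = DMSO with enzyme and 100% = substrate without enzyme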
NR3A LBD binder = binders of NR3A ligand-binding domain, primary screen, biophysical, differential scanning fluorimetry, uHTS. Glutamate receptor ionotropic, NMDA 3A (GRIN3A) ligand-binding domain. NR3A LBD differential scanning fluorimetry, Tm shift; 0% = protein alone, 100% = glycine-bound protein. Tm shift relative to glycine control, % at 25 µM. hit rate 2.5% among 340,000;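 active = melting temperature shift of at least 10% of the positive control shift, at one fixed dose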
MPTP inh = mitochondrial permeability transition pore inhibitors, primary screen, biochemical, isolated mouse mitochondria, absorbance; Ca2+ swelling absorbance, 30 min; inhibition, % at 10 µM; hit rate 1.4% among 360,000; AID 602449, 2012;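 active = inhibition of 50% or more, scaled per plate between neutral and stimulator controls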;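 note: 0% = DMSO wells given calcium and 100% = 1 mM EGTA wells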
Rh123 counter = fluorescence retest of MPTP screen hits in isolated mitochondria, single concentration; inhibition, % at 10 µM; membrane potential, Rhodamine 123 fluorescence; AID 624504, 2012; shares compounds with MPTP inh; hit rate 78% among 5,000; in the data active = inhibition above about 22%;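 note: 0% = DMSO vehicle and 100% = positive control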
Active calls of the source: *; i = inactive; u = inconclusive; x = not tested or not shown.

SMILES	Myeloid diff MLP	rCAG binder	FAS-TE inh	NR3A LBD binder	MPTP inh	Rh123 counter
Cc1cc(C=C2C(=O)c3ccccc3C2=O)c(C)n1-c1ccc(C(=O)O)cc1	i	34	-7	2	0	x
COc1ccc(NC(=O)CS(=O)CC(=O)Nc2ccc(NC(C)=O)cc2)cc1 (centres undefined)	i	3	-6	0	-3	x
CCOC(=O)[C@]12CCCC=C1N(Cc1ccc(Cl)cc1Cl)C(=O)[C@H](CC(=O)N1CCN(C(=O)c3ccco3)CC1)C2	i	5	6	x	1	x
CSc1sc(C(=O)NN)c2c1C1(CCC2)SCCS1	i	3	-2	0	2	x
O=C1COc2ccc(C(=O)COC(=O)c3ccco3)cc2N1	i	1	-4	1	1	x
Cc1cc(C(=O)COC(=O)CCc2nc3ccccc3c(=O)[nH]2)c(C)n1CC1CCCO1 (centres undefined)	x	x	x	-2	x	x
Cc1ccc(S(=O)(=O)c2nc(Nc3ccccc3)sc2Cl)cc1	i	9	38	1	85*	85*
N#C/C(=C(/O)C(Cl)(Cl)Cl)c1nc2ccccc2[nH]1	i	0	0	-4	76*	81*
COc1ccc(OC2(C)CCN(Cc3ccc(-c4ccccc4)o3)C2)cc1 (centres undefined)	i	0	10	x	2	x
COc1ccc(-c2[nH]c(-c3ccc4c(c3)OCO4)nc2-c2ccccc2)cc1	i	6	31	-1	95*	70*
Cc1ccc2nc(-c3cccc(Cl)c3)c(Cc3cccc(Cl)c3)n2c1	x	10	x	x	x	x
Cc1cc(C)cc(NC(=O)C2(c3ccccc3)CC2(Cl)Cl)c1 (centres undefined)	i	3	32	-1	71*	76*
CCOC(=O)c1ccc(NC(=O)CCc2nc(-c3ccc(Cl)cc3)no2)cc1	i	2	22	3	97*	81*
COc1ccc(NC(=O)COC(=O)CNS(=O)(=O)c2ccccc2)cc1OC	i	0	-8	-1	120*	-3
COc1ccc(N(C)S(=O)(=O)c2cccc(C(=O)OCC(=O)Nc3cc(C)ccc3OC)c2)cc1	i	7	21	x	2	x
CC1CCc2c(C(=O)Nc3ccc(OC(F)(F)F)cc3)csc2C1 (centres undefined)	i	1	24	6	95*	29*
O=C(Nc1cc(Oc2ccccc2)cc([N+](=O)[O-])c1)C12CC3CC(C1)CC(n1cnc(Cl)n1)(C3)C2	i	19	34	-4	82*	59*
O=C(CSc1nc(-c2cccs2)cc(C(F)(F)F)n1)Nc1cc(OCC(F)(F)F)cc([N+](=O)[O-])c1	i	1	39	15*	100*	79*
CCc1cc2c(nc1CC)CCCN2S(=O)(=O)c1ccc(C)cc1	x	-1	x	x	x	x
Cc1cc(NC(=O)Nc2cccc(Cl)c2)no1	i	3	0	x	17	x
CCN(CC)S(=O)(=O)c1ccc(N2CCCC2)c(NC(=O)CC(C)(C)C)c1	i	-6	-3	-1	2	x
CC1CCC(NC(=O)c2cc3ccccc3cc2O)CC1 (centres undefined)	i	16	21	8	87*	94*
Cc1cccc(C(=O)NCCc2ccccc2)c1	i	-2	-4	-2	-1	x
O=C(CCc1ccccc1)Nc1cc(Cl)ccc1O	i	5	-8	-4	68*	81*
O=C(CNC(=O)c1ccco1)Nc1ccncc1	i	0	-9	2	0	x
SMILES	Myeloid diff MLP	rCAG binder	FAS-TE inh	NR3A LBD binder	MPTP inh	Rh123 counter
CC(=O)c1ccc(NC(=S)NC(C)CCc2ccccc2)cc1 (centres undefined)	i	3	12	1	89*	93*
CCc1c(C)sc(NC(=O)Cn2nc(C(F)(F)F)c3c2CCCC3)c1C#N	i	-3	6	9	65*	77*
CSc1nc2ccc(NS(=O)(=O)c3ccc(Cl)s3)cc2s1	i	30	6	3	87*	77*
Cc1[nH]n(-c2ccc(F)cc2)c(=O)c1/C=N/c1sc2c(c1C#N)CCCC2	i	3	-3	-2	106*	25*
Cc1cccc(NC(=O)C2CCCN2S(=O)(=O)c2cccnc2)c1C (centres undefined)	x	0	x	x	x	x
O=C(Nc1ccc(Oc2cccc(C(F)(F)F)c2)nc1)c1ccccc1	i	-5	6	-2	28	x
CCN(CC)C(=O)CC[C@H]1CC[C@]2(CCCN(C(=O)c3ccco3)C2)O1	x	0	x	x	x	x
CCOC(=O)C1=CC[C@@H](c2ccccc2)N(S(=O)(=O)c2ccc(C)cc2)[C@H]1c1ccccc1C	i	5	23	x	2	x
COc1cccc(NC(=O)Nc2cc(Cl)ccc2C)c1	i	4	9	21*	92*	82*
C=CCOc1ccc(CN(C)c2ccc(S(=O)(=O)N3CCN(C)CC3)cc2[N+](=O)[O-])cc1	i	-2	-7	0	0	x
COc1cccc(C2NC(=S)N(Cc3ccc(Br)cc3)C(C)=C2C(C)=O)c1 (centres undefined)	x	3	x	x	x	x
O=C(Nc1ccc(Oc2ncnc3cc(Cl)ccc23)nc1)Nc1cccc(C(F)(F)F)c1	u	-1	3	98*	90*	25*
CC(=O)Nc1ccc(S(=O)(=O)Nc2ccc3nc(C)sc3c2)cc1	i	-1	-5	-2	59*	83*
Cc1cc(C)cc(NC(=S)NCCSc2ccc(Cl)cc2)c1	i	4	31	13*	87*	98*
S=C(NC1CC1)N1CCc2ccccc2C1	i	-1	0	-1	-1	x
Cc1ccc(S(=O)(=O)N2CCCCC2)cc1NCC(=O)Nc1ccc(Br)cc1F	i	5	22	x	66*	94*
Cc1[nH]c2ccccc2c1CC(=O)Nc1ccc(Nc2cccnc2)c(-c2ccc(Oc3ccccc3)cc2)c1	x	16	x	x	x	x
Cn1nc(-c2ccc(Cl)cc2)cc1NC(=O)Nc1ccccc1	i	15	4	26*	70*	69*
CCc1c(-c2ccccc2)nc2sc3c(c2c1N)CCCC3	i	-2	17	-7	84*	70*
O=C(CSc1n[nH]c(-c2ccc(Br)cc2)n1)N1CCOCC1	i	2	-11	1	1	x
Oc1ccccc1-c1cc(-c2cccc(F)c2)n[nH]1	i	13	11	8	58*	71*
